Experimental data: PubChem BioAssay (Tox21)
Inconclusive results are not listed. Active and inactive are the calls of the source. The call rests on the fitted dose curve; in most records, active means well fitted curve in the direction sought with a large enough effect in the repeat runs; inconclusive means weak or mixed curves; inactive means no such curve, though single readings can be large; an effect the other way counts as inactive or inconclusive.

Key:
[1] = qHTS RealTime-Glo MT Cell Viability Assay in HEK293 cells - 16 hour (AID 1224872); further: nearly all actives have a fitted effect of over 50% in size; further: potency means the concentration at half of the fitted maximal effect
Method in brief: (§1)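 Assay medium contained NanoLuc luciferase plus cell-permeant prosubstrate, added with HEK293 cells at 600 cells/well. After 5 h at 37 C/5% CO2 compounds were added; plates stayed at 37 C for 40 h with serial luminescence reads.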

[2] = qHTS RealTime-Glo MT Cell Viability Assay in HEK293 cells - 40 hour (AID 1224874); conditions: RealTime-Glo luminescence; max response: stronger effect = lower value; further: nearly all actives have a fitted effect of over 50% in size; further: potency means the concentration at half of the fitted maximal effect
Method in brief: (§2)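 HEK293 + NanoLuc + prosubstrate, 600 cells/well; 5 h, 37 C/5% CO2; compound 23 nL in DMSO by pintool; 37 C; luminescence read at 0, 8, 16, 24, 32 and 40 h time points.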

[3] = A CellTox Green Cytotoxicity Assay to monitor cytotoxicity in HEK293 cells - 24 hour (AID 1224875); further: nearly all actives have a fitted effect of over 45% in size; further: potency means the concentration at half of the fitted maximal effect
Method in brief: (§3)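 Tox21 screen in HEK293: membrane-impermeant cyanine dye fluoresces on binding dead-cell DNA; compound pinned 5 h post-seeding, plates held at 37 C, signal read repeatedly through 40 h.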

[4] = A CellTox Green Cytotoxicity Assay to monitor cytotoxicity in HepG2 cells - 16 hour (AID 1224876); further: nearly all actives have a fitted effect of over 45% in size; further: potency means the concentration at half of the fitted maximal effect
Method in brief: (§4)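 Measurements at 0, 8, 16, 24, 32 and 40 h of treatment captured CellTox Green fluorescence in HepG2 cells that had been co-plated with reagent and preincubated 5 h at 37 C/5% CO2.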

[5] = qHTS RealTime-Glo MT Cell Viability Assay in HepG2 cells - 32 hour (AID 1224877); further: nearly all actives have a fitted effect of over 55% in size; further: potency means the concentration at half of the fitted maximal effect
Method in brief: (§5)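 qHTS, HepG2, 600 cells/well, RealTime-Glo (NanoLuc + prosubstrate) added with cells; 5 h preincubation; DMSO compound addition; 37 C; luminescence at 0/8/16/24/32/40 h.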

[6] = A CellTox Green Cytotoxicity Assay to monitor cytotoxicity in HepG2 cells - 24 hour (AID 1224878); further: nearly all actives have a fitted effect of over 45% in size; further: potency means the concentration at half of the fitted maximal effect
Method in brief: as §4

[7] = A CellTox Green Cytotoxicity Assay to monitor cytotoxicity in HepG2 cells - 40 hour (AID 1224879); further: nearly all actives have a fitted effect of over 40% in size; further: potency means the concentration at half of the fitted maximal effect
Method in brief: as §4

[8] = qHTS RealTime-Glo MT Cell Viability Assay in HEK293 cells - 0 hour (AID 1224880); further: top concentration of the series differs between compounds; nearly all actives have a fitted effect of over 45% in size
Method in brief: as §2

[9] = A CellTox Green Cytotoxicity Assay to monitor cytotoxicity in HepG2 cells - 0 hour (AID 1224882); further: nearly all actives have a fitted effect of over 35% in size
Method in brief: as §4

[10] = A CellTox Green Cytotoxicity Assay to monitor cytotoxicity in HepG2 cells - 32 hour (AID 1224883); further: nearly all actives have a fitted effect of over 50% in size; further: potency means the concentration at half of the fitted maximal effect
Method in brief: as §4

[11] = A CellTox Green Cytotoxicity Assay to monitor cytotoxicity in HEK293 cells - 8 hour (AID 1224884); further: nearly all actives have a fitted effect of over 35% in size; further: potency means the concentration at half of the fitted maximal effect
Method in brief: as §3

[12] = qHTS RealTime-Glo MT Cell Viability Assay in HepG2 cells - 16 hour (AID 1224885); further: nearly all actives have a fitted effect of over 50% in size
Method in brief: as §5

[13] = qHTS RealTime-Glo MT Cell Viability Assay in HEK293 cells - 8 hour (AID 1224887); further: nearly all actives have a fitted effect of over 50% in size; further: potency means the concentration at half of the fitted maximal effect
Method in brief: as §2

[14] = A CellTox Green Cytotoxicity Assay to monitor cytotoxicity in HEK293 cells - 16 hour (AID 1224888); further: nearly all actives have a fitted effect of over 35% in size; further: potency means the concentration at half of the fitted maximal effect
Method in brief: as §3

[15] = qHTS RealTime-Glo MT Cell Viability Assay in HepG2 cells - 0 hour (AID 1224889); further: nearly all actives have a fitted effect of over 50% in size
Method in brief: as §5

[16] = A CellTox Green Cytotoxicity Assay to monitor cytotoxicity in HepG2 cells - 8 hour (AID 1224890); further: nearly all actives have a fitted effect of over 45% in size
Method in brief: as §4

[17] = qHTS assay to identify small molecule antagonists of the estrogen receptor alpha (ER-alpha) signaling pathway using the BG1 cell line in the presence of 0.1 nM 17-beta-estradiol - cell viability counter screen (AID 1259241); further: nearly all actives have a fitted effect of over 40% in size; further: potency means the concentration at half of the fitted maximal effect
Method in brief: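 Cells were plated and left 24 hr, compounds in DMSO were pinned in, 17beta-estradiol was added to 0.1 nM final, and after 22 hr CellTiter-Fluor reagent was added for 30 min before fluorescence was read.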

[18] = A CellTox Green Cytotoxicity Assay to monitor cytotoxicity in HEK293 cells - 32 hour (AID 1224881); further: nearly all actives have a fitted effect of over 40% in size; further: potency means the concentration at half of the fitted maximal effect
Method in brief: as §3

[19] = qHTS RealTime-Glo MT Cell Viability Assay in HEK293 cells - 24 hour (AID 1224886); further: nearly all actives have a fitted effect of over 50% in size; further: potency means the concentration at half of the fitted maximal effect
Method in brief: as §1

[20] = qHTS RealTime-Glo MT Cell Viability Assay in HepG2 cells - 8 hour (AID 1224873); further: nearly all actives have a fitted effect of over 55% in size
Method in brief: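 Real-time viability: cells seeded at 600 per well together with NanoLuc and cell-permeant prosubstrate, compounds added after 5 h incubation. Luminescence tracked at 0, 8, 16, 24, 32 and 40 h of exposure.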
On the % scale 0 is the no-effect control and ±100 the full control effect.

CCCC1CCC(=O)CC1
inactive: Potency [1] | max response [2] 11.1% | Potency [3] | Potency [4] | Potency [5] | Potency [6] | Potency [7] | Potency [8] | Potency [9] | Potency [10] | Potency [11] | Potency [12] | Potency [13] | Potency [14] | Potency [15] | Potency [16] | Potency [17]

CCCCCCCCCCCCOCCOCCOCCOCCOCCOCCOCCOCCOCCO
active: Potency [1] 6.01 µM | Potency [2] 4.77 µM | Potency [3] 13.4 µM | Potency [4] 23.9 µM | Potency [6] 23.9 µM | Potency [7] 23.9 µM | Potency [18] 10.7 µM | Potency [10] 23.9 µM | Potency [11] 16.9 µM | Potency [19] 5.35 µM | Potency [13] 10.7 µM | Potency [14] 12 µM | Potency [17] 13.3 µM
inactive: Potency [8] | Potency [9] | Potency [15]

COc1ccc2cc1Oc1ccc(cc1)C[C@H]1c3c(cc4c(c3Oc3cc5c(cc3OC)CCN(C)[C@@H]5C2)OCO4)CCN1C
inactive: Potency [8] | Potency [9] | Potency [11] | Potency [15] | Potency [16]
active: Potency [2] 6.74 µM | Potency [4] 19 µM | Potency [5] 23.9 µM | Potency [6] 23.9 µM | Potency [7] 21.3 µM | Potency [10] 23.9 µM

CN(C)CCN1CCN(c2cccc(Cl)c2)C1=O
inactive: Potency [20] | Potency [4] | Potency [5] | Potency [6] | Potency [7] | Potency [18] | Potency [9] | Potency [10] | Potency [11] | Potency [12] | Potency [14] | Potency [15] | Potency [16] | Potency [17]

COC(=O)C1=C(C)NC(C)=C(C(=O)OCCN2CCN(C(c3ccccc3)c3ccccc3)CC2)C1c1cccc([N+](=O)[O-])c1 (stereo unspecified)
inactive: Potency [3] | Potency [4] | Potency [6] | Potency [7] | Potency [8] | Potency [9] | Potency [10] | Potency [11] | Potency [14] | Potency [15] | Potency [16]

Cc1cc(C(C)(C)C)c(O)c(C)c1Cn1c(=O)n(Cc2c(C)cc(C(C)(C)C)c(O)c2C)c(=O)n(Cc2c(C)cc(C(C)(C)C)c(O)c2C)c1=O
inactive: Potency [3] | Potency [4] | Potency [6] | Potency [7] | Potency [8] | Potency [18] | Potency [9] | Potency [10] | Potency [11] | Potency [14] | Potency [15] | Potency [16]
active: Potency [2] 21.9 µM

CC(C)(C)c1csc(-c2cc3cc(OCc4ccccc4CC(=O)O)ccc3o2)n1
inactive: Potency [5] | Potency [8] | Potency [9] | Potency [11] | Potency [15] | Potency [17]
active: Potency [2] 38.9 µM | Potency [3] 54.9 µM | Potency [4] 54.9 µM | Potency [6] 54.9 µM | Potency [7] 54.9 µM | Potency [18] 54.9 µM | Potency [10] 54.9 µM

O=C1CCc2cc(OCCCCc3nnnn3C3CCCCC3)ccc2N1
inactive: Potency [20] | Potency [3] | Potency [4] | Potency [5] | Potency [6] | Potency [7] | Potency [8] | Potency [9] | Potency [10] | Potency [11] | Potency [12] | Potency [13] | Potency [14] | Potency [16] | Potency [17]

Cc1ccc(O)c(N)c1
inactive: Potency [20] | Potency [4] | Potency [5] | Potency [9] | Potency [11] | Potency [12] | Potency [14] | Potency [15] | Potency [16] | Potency [17]

[Cl][Pt-2]([Cl])([Cl])[Cl]
inactive: Potency [20] | Potency [4] | Potency [5] | Potency [6] | Potency [7] | Potency [8] | Potency [18] | Potency [9] | Potency [10] | Potency [11] | Potency [12] | Potency [13] | Potency [14] | Potency [15] | Potency [16] | Potency [17]

CCO[C@@H]1O[C@H](C(COCc2ccccc2)OCc2ccccc2)[C@H](OCc2ccccc2)[C@H]1O (stereo partly specified)
inactive: Potency [3] | Potency [4] | Potency [5] | Potency [6] | Potency [8] | Potency [18] | Potency [9] | Potency [10] | Potency [11] | Potency [14] | Potency [16] | Potency [17]

OCCN1CCN(CCCN2c3ccccc3Sc3ccc(C(F)(F)F)cc32)CC1
inactive: Potency [9] | Potency [11] | Potency [15] | Potency [17]
active: Potency [2] 23.9 µM | Potency [6] 26.8 µM | Potency [7] 26.8 µM | Potency [10] 26.8 µM | Potency [19] 23.9 µM | Potency [14] 26.8 µM

CCC(C)(CCC(C)C)C(=O)[O][Sn]([CH3])([CH3])[O]C(=O)C(C)(CC)CCC(C)C (stereo unspecified)
inactive: Potency [20] | max response [2] 0.738% | Potency [3] | Potency [4] | Potency [5] | Potency [6] | Potency [7] | Potency [8] | Potency [18] | Potency [9] | Potency [10] | Potency [11] | Potency [12] | Potency [19] | Potency [13] | Potency [14] | Potency [16] | Potency [17]

CN(C)[C@@H](CCOc1cccc2ccccc12)c1ccccc1
inactive: Potency [8] | Potency [9] | Potency [11] | Potency [15] | Potency [17]
